Results taken from ChEMBL document CHEMBL4513216, “Probing the Open Global Health Chemical Diversity Library for Multistage-Active Starting Points for Next-Generation Antimalarials” (ACS Infect Dis, 2020).
Screen size: about 69,000 compounds; about 8,600 (12%) showed an effect of 50% or more. What follows is part of a selection rich in strong results, with near analogues and random picks from the rest.

test system: Plasmodium berghei; test: Screen against P. berghei liver stage (PbLuc), transformed with Luciferase, at 10uM; assay type: functional, HepG2; conditions: tested at 10 uM

| SMILES | INHIBITION [%] |
| --- | --- |
| Nc1nnnn1NCc1ccccc1C(F)(F)F | -24.6 |
| CCCOCC(=O)NC1CCc2nc(C)cn2C1 (stereo not drawn) | 1.58 |
| Cc1cnn(CC(C)NCc2ccccc2OCc2cccnc2)c1 (stereo not drawn) | 13.3 |
| CCN(C)CC(=O)N1CCCC(c2nnc(CN3CCOCC3)n2C)C1 (stereo not drawn) | 55.7 |
| O=c1cc2c(nn1CN1CCSCC1)CCC2 | 51 |
| Cc1cccc(CN(C(=O)NCc2ccccn2)C2CC2)c1 | 19.4 |
| O=C(O)C1CC2(CCN(c3nccc4ccccc34)CC2)CN1 (stereo not drawn) | 93.1 |
| CNC(=O)c1cc2c(nc1NCC(C)C)CCN(S(=O)(=O)N(C)C)CC2 | -23.4 |
| CC(CO)(CO)NC(=O)C1CCC(=O)N(Cc2ccc(Cl)cc2)C1 (stereo not drawn) | 35.7 |
| Cc1n[nH]c(CN2CCN(C(=O)C3CCC3)[C@@H]3CS(=O)(=O)C[C@@H]32)n1 | -2.79 |
| OC1(CN2CCOC(CNc3cccnn3)C2)CCCCC1 (stereo not drawn) | 25.4 |
| c1cc(CN2CCC(c3nnc4n3CCCCC4)CC2)c2c(c1)OCO2 | 29.7 |
| c1cnc(N2CCC3(CCN(CC4CC4)CC3)CC2)nc1 | -5.69 |
| Cc1nnc(C(C)N2CCc3[nH]c4ccc(Cl)cc4c3C2)o1 (stereo not drawn) | 61.3 |
| CC(C(=O)NCC(F)(F)F)N1CCC(N2CCN(C)C2=O)CC1 (stereo not drawn) | 35.9 |
| c1ccc2oc(N3CCCCC3Cn3cncn3)nc2c1 (stereo not drawn) | 55.5 |
| CN(Cc1cccc2cccnc12)C1CCS(=O)(=O)C1 (stereo not drawn) | 36 |
| O=C(Cn1cc(-c2ccccc2)cn1)NC(C1CC1)C1CC1 | 34.7 |
| COc1cccc2cc(CNCc3ccnc(N4CCCCC4)c3)oc12 | -19.4 |
| COc1ccc(CNCc2ccnc(N3CCCCC3)c2)cc1OC | 37.2 |
| COc1cc(C(=O)N(CCC#N)Cc2ccccn2)ccc1C | 29.4 |
| CCCS(=O)(=O)N1CCC(NC(=O)c2cc(CC)c(C)s2)CC1 | 2.91 |

| SMILES | INHIBITION [%] |
| --- | --- |
| N#Cc1cnc(N2CCC3(CC2)OCCO3)nc1N | 1.61 |
| Cc1cc(CN2CCOC(CN(C)c3cccnn3)C2)no1 (stereo not drawn) | 26.9 |
| O=C(NCCOc1ncc(Cl)cc1Cl)c1ccoc1 | 24.6 |
| CC(C)OCCCNC(=O)CN1CCN(c2nccs2)C(C)C1 (stereo not drawn) | -27.5 |
| COc1ccc(C[C@H]2CN(C(=O)CS(C)(=O)=O)CC[C@H]2OC)cc1 | 33.4 |
| CCC(C)(COc1ncccc1Cl)NCC(=O)Nc1ccc(Br)cn1 (stereo not drawn) | 36.5 |
| COCC(=O)N1CCC2(CC1)CC(N1CCOCC1)c1ccc(C)cc12 (stereo not drawn) | -24.8 |
| c1cncc(OC[C@@H]2CCC[C@@]23CN(Cc2nccs2)CCO3)c1 | 66 |
| O=C(CN1CC(c2nc(-c3ccco3)no2)C1)NCCc1ccccc1 | -63.6 |
| CCn1c(NCc2ccccc2)nc2c(C)nn(C)c2c1=O | 33.3 |
| CCc1ncc(C(=O)N(C)CCc2nc3cc(OC)ccc3[nH]2)cn1 | 59.1 |
| CCn1ncc2c1CN(C(=O)c1cc(C)oc1C)CC2COC (stereo not drawn) | -12.1 |
| O=C1CN(c2ccc(CNC(=O)NCc3ccoc3)cc2)CCN1 | -22.9 |
| Cc1ccc(N(C)S(=O)(=O)c2cc(C(=O)O)cs2)c(C)c1 | -42.1 |
| CCCN1CCN(C(=O)Cn2nc(C(F)(F)F)c(Br)c2C2CC2)CC1 | 64.7 |
| O=S1(=O)COCCN1Cc1ccc(Cl)c(Cl)c1 | -12.5 |
| CCC(CO)N(Cc1ccc(C(=O)O)cc1)Cc1ccsc1 (stereo not drawn) | 15 |
| N#Cc1ccccc1OCCN1CCN(C(=O)C2CCCC2)CC1 | 65.6 |
| CCc1nnsc1C(=O)NCc1nnc2n1CCCCC2 | 41.4 |
| CC(C)CSCCN1CCN(S(C)(=O)=O)CC1 | 45.3 |
| Cc1cc(CC(C)Nc2ncc(C)c(N(C)C)n2)[nH]n1 (stereo not drawn) | 63.7 |
| Cc1cc(CN(C)CC(c2cccs2)N2CCOCC2)on1 (stereo not drawn) | -48.4 |

| SMILES | INHIBITION [%] |
| --- | --- |
| Cc1cccc(C)c1OCCCN1CCC(n2cncn2)CC1 | -49.5 |
| CCCNC(=O)C1CCCN(Cc2csc(C(C)(C)C)n2)C1 (stereo not drawn) | -62.8 |
| Cn1cc(C2CC(=O)NC23CCN(Cc2ccncc2)CC3)cn1 (stereo not drawn) | -16.2 |
| O=C([C@@H]1CC[C@@H]2[C@@H](CCN2c2ccncn2)O1)N1CCCCO1 | 5.68 |
| CN(Cc1ccc(-n2ccnc2)cc1)CC1CCCN1c1cccnn1 (stereo not drawn) | -12.1 |
| COC[C@@]12CCC[C@@H]1CN(C(=O)Cc1ccccn1)C2 | 39.4 |
| CCc1nc2c(c(NC3CC3)n1)CCN(C(=O)Cc1nonc1C)CC2 | 19.5 |
| CSCCCNC(=O)c1coc(Cn2cnc3ccccc32)n1 | 25.1 |
| Cn1cc(-c2cnc(N3CCOCC3)nc2)cc1C(=O)NC1CC1 | -1.55 |
| Cn1c(=O)c2sccc2n(CC(=O)Nc2cccc(Cl)c2)c1=O | -25.5 |
| Cn1cc(-c2nc(C3CCN(CC4CC4)CC3)cc3c2ncn3C)cn1 | 61.5 |
| O=C(NCC1CCS(=O)(=O)C1)N1CCN(c2cnccn2)CC1 (stereo not drawn) | 50.3 |
| c1cc(CNCC2OCCc3cn(CC4CC4)nc32)cs1 (stereo not drawn) | 20.9 |
| Cc1ncsc1C(=O)Nc1cccc(OCC(F)F)n1 | 17.4 |
| CNc1ncc(C(=O)N2CCC3(CC2)Nc2ccccc2NC3=O)cn1 | 27.6 |
| CCc1ncc2c(n1)CN(CC(=O)Nc1nncs1)CC2 | 33.8 |
| Cc1nc(CN(C)C2CCN(Cc3cnc(C)s3)C2)no1 (stereo not drawn) | -29.8 |
| O=c1c(S(=O)(=O)N2CCCCC2)cccn1Cc1cccnc1 | -37.1 |
| Cc1ccc(CN(CCCO)Cc2nc3ccccc3[nH]2)s1 | 29.1 |
| Cc1cc(CN2CCC(O)(Cn3ccc4ncccc43)CC2)c(C)s1 | 23.2 |
| CCCNC(=O)NC(C)c1ccccn1 (stereo not drawn) | 21.2 |
| COc1ccc(CNC(C)c2cn[nH]c2C)cc1 (stereo not drawn) | 11.8 |

| SMILES | INHIBITION [%] |
| --- | --- |
| CC(=O)NCCNc1nc(-c2ccccn2)nc2c1c(C)nn2C | 39.1 |
| O=C(NCc1ccccc1CN1CCC(O)CC1)Nc1ccccc1 | 40.2 |
| COc1ccccc1OCc1cc(C(=O)N2C[C@@H](C)O[C@@H](C)C2)n[nH]1 | -16 |
| Cc1ccc(C(=O)O)cc1CNC(=O)CN1CC(C)(C)[C@@](C)(O)C1 | 28.7 |
| COc1cc(C(=O)NS(=O)(=O)c2cccc(C#N)c2)cc(OC)c1Br | 34.7 |
| CCN1CCN(C(=O)c2cccn2Cc2ccccc2)CC1 | -4.94 |
| Cc1cc(CNCc2c(C)n(CC(C)C)c3ccccc23)[nH]n1 | 27.4 |
| COc1ccc(-n2ncc(C(C)NC3Cc4ccccc4C3)c2C)cc1 (stereo not drawn) | 63.8 |
| O=C(NCc1ccco1)[C@H]1CC[C@@H]2[C@@H](CCN2C2CCC2)O1 | 27.6 |
| CC(C)(C)OC(=O)NCCc1csc(N2CCCC2)n1 | 65.4 |
| CS(=O)(=O)CC(=O)N1C[C@H]2CCC[C@@]2(COc2ccccn2)C1 | -0.453 |
| O=C(c1cnccn1)N1C[C@@H](c2ccccc2)[C@@]2(CCNC2=O)C1 | 74.8 |
| Cc1cccc(CN2CCC3(CCC(CC(=O)N(C)C)CC3)CC2)n1 | 23.1 |
| Cc1cnc(N2CCCC3(CCCN3CC(=O)N(C)C)C2)nc1 (stereo not drawn) | 79.2 |
| CNc1nc(N2CCN(Cc3ccsc3)C(CCO)C2)nc2c1CCC2 (stereo not drawn) | 53.8 |
| CCc1cnc(CN(C)C2CCN(CCn3cc(C#N)cn3)C2)o1 (stereo not drawn) | 52.5 |
| COCCOc1ncccc1C(=O)N1CCCCC1c1nccs1 (stereo not drawn) | -38.7 |
| O=C(c1cc2c(s1)CCCC2)N1CCc2nc(C3CCCN3)ncc2C1 (stereo not drawn) | 49.6 |
| CN(C)c1nccc(C2CN(C(=O)CO)C2)n1 | 1.5 |
| CCO[C@@H]1CC[C@H]2[C@H]1OCCN2C(=O)c1nn(C)c2ccccc12 | 22.6 |
| Cc1ccc2c(n1)N(CC1CC1)CCN(S(=O)(=O)C1CC1)C2 | -63.5 |
| c1nc2n(c1CN1CCCC1)CCN(C1CCOCC1)CC2 | 80 |

| SMILES | INHIBITION [%] |
| --- | --- |
| CN(C)CCOCc1cncc2c1CCN(C1CCOC1)C2 (stereo not drawn) | -2.27 |
| CN1CC(=O)N(c2cccc(F)c2)CC12CCN(Cc1cncn1C)C2 (stereo not drawn) | -15.7 |
| N#Cc1ccc(CNc2cnn(CCN3CCOCC3)c2)cc1 | 24 |
| O=C(NCC1(c2cccs2)CCCCC1)N1CCOC(CO)C1 (stereo not drawn) | -39.4 |
| CC(=O)c1cccc(-c2c[nH]c(C)n2)c1 | -30.5 |
| CC(C)CCn1[nH]c(CNc2ccc(Cl)cc2)nc1=O | 40 |
| Cc1[nH]ncc1C(=O)N1CCCC(c2cc(C(F)(F)F)[nH]n2)C1 (stereo not drawn) | 24 |
| O=C1COC2(CCN(CC3CC3)CC2)CN1c1cncnc1 | -33.3 |
| COc1cccc(CN2CCCC(c3cc(C(N)=O)[nH]n3)C2)c1 (stereo not drawn) | -7.31 |
| Cc1cnn(C2CCCN(C(=O)c3ccc(Cn4ccnc4)cc3)C2)c1 (stereo not drawn) | 16.9 |
| CCOCC(=O)NC1(c2cccc(Cl)c2)CC1 | 57.3 |
| Cc1nc(-c2ccsc2)ccc1C(=O)NCCN1CCN(C)CC1 | 18.515 |
| O=C(NC1CCCC1)NC1CCc2[nH]c(=O)ccc2C1 (stereo not drawn) | 34.9 |
| COC[C@@]12CC[C@@H](N3CCOCC3)C[C@H]1CCN(c1ncccc1C)C2 | 45.8 |
| CC(=O)N1CCC2(CC1)COCCN2Cc1ccc(F)cc1 | 34.7 |
| COc1ccc(CC(=O)N2CCN(c3nccn3C)CC2)cc1 | 40 |
| CSc1ncn(-c2nc(N(C)C)nc(N(C)C)n2)n1 | 21.2 |
| Cc1ccc(C(C)(C)CNC(=O)NC(C)Cn2cncn2)cc1 (stereo not drawn) | 61.1 |
| Cc1cnn(CC2CCCN2C(=O)Cn2nc(C)c(Cl)c2C)c1 (stereo not drawn) | -41.5 |
| CN(C)Cc1nn(C)c2c1CN(C(=O)Nc1cccc(F)c1)C2 | -36.2 |
